Pf growth 96h: P. falciparum growth inhibition at 96 hours. P. falciparum luciferase reporter growth, 96 h. Potency, µM (series often up to 28.7 µM), for inactives: top-dose activity change, negative = inhibition, hits mostly inhibitors. 320,000 compounds, 6.9% hits. AID 504834; further: potency means the concentration at half of the fitted maximal effect; on the % scale 0 is the no-effect control and ±100 the full control effect
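Cell-based qHTS: luciferase-tagged P. falciparum in erythrocytes (2% hematocrit, 0.05% parasitemia final) incubated with compounds for 96 hours, 37 C, 5% CO2; luciferase detection reagent then added and luminescence measured.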
HCV inhibitor: HCV inhibition. Huh7.5.1 HCVcc-Cre infection, luciferase reporter, 44 h. Potency, µM (highest dose often 41.8 µM), for inactives: at the top dose activity change, negative = inhibition, hits mostly inhibitors. 340,000 compounds, 3.4% hits. AID 651820; further: potency means the concentration at half of the fitted maximal effect; on the % scale 0 is the no-effect control and ±100 the full control effect
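Infectious HCVcc-Cre (~0.5 moi) was added to cells just after compound, with cells seeded 4 h earlier at 1,000 per well. Luciferase activity after 44 h culture reported infection; substrate was incubated 15 min at room temperature before reading.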
Shiga inhibitor: blocks Shiga toxin action in Vero cells; Vero cells, Shiga toxin protein synthesis inhibition reporter; inhibition, % at 38.7 µM; 290,000 compounds, 9.2% hits; AID 2315; in the data active means inhibition mostly above about 28%, no sharp cut-off; inactive means mostly below about 43%; further: 0% is about no effect
HCMV antiviral: inhibitors of human cytomegalovirus. activity change, negative = inhibition, % at 57.5 µM. HFF cells, HCMV-luciferase reporter, 72 h; hits give low values. 410,000 compounds, 4.5% hits; in the data active means activity change below about -60%; inconclusive means no clear call, values can overlap the other calls; inactive means above about -39%; further: on the % scale 0 is the no-effect control and ±100 the full control effect
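Steps: HFFs plated, 16 h 37C; compounds added; HCMV-luciferase added to MOI 1 PFU/cell; 72 h 37C; OneGlo reagent, 5 min room temperature; luminescence read, normalized to controls.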
Pf growth 48h: inhibits P. falciparum growth in the first generation, 48 h; P. falciparum luciferase growth in erythrocytes, 48 h; Potency, µM (doses to about 28.7 µM), for inactives: at the highest dose activity change, negative = inhibition, most hits filed as inhibitors; 310,000 compounds, 5.9% hits; AID 504832; further: potency means the concentration at half of the fitted maximal effect; on the % scale 0 is the no-effect control and ±100 the full control effect
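Read-out is firefly luciferase luminescence from an integrated reporter in P. falciparum, so falling signal marks reduced parasite growth. Infected erythrocytes were at 2% hematocrit and 0.1% parasitemia (final) in Albumax-supplemented RPMI 1640.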
Cycloheximide cs: counter-screen for Shiga toxin inhibitors: cycloheximide protein synthesis inhibition. cell reporter, cycloheximide protein synthesis inhibition counterscreen. max response, %. 300,000 compounds, 12% hits; in the data active means max response mostly above about 13%, no sharp cut-off; inactive means mostly below about 14%; further: read at 38.3 µM for the half of the compounds with a filed dose; 0% is about no effect
* marks the source's active call; other numbers are inactive results; ! = not active in a repeat; [ ] = dose if it differs, or a comment. In the library only some 21% were active in any assay of this set; here they are far more common. Unless noted, the call rests on the fitted dose curve; in most records, active means well fitted inhibition curve with a large enough effect; inconclusive means small, poorly fitted or top-dose-only effect, or another doubt; inactive means no such curve, though single readings can be large or run the other way.

`O=C(CCNC(=O)c1ccc(Br)cc1)Nc1ccccc1N1CCCC1` gave Pf growth 96h inconclusive, HCV inhibitor inconclusive, HCMV antiviral -11 and Pf growth 48h inconclusive.
`Cc1ccc(CN2C(=O)C3(c4ccccc42)N(c2cccc(C(F)(F)F)c2)C(=O)CS3(=O)=O)cc1` (centres undefined) gave HCMV antiviral -5.
`CCCCC(=O)Nc1cccc(-c2nc3ncccc3o2)c1` gave Pf growth 96h 12µM*, HCV inhibitor -19%, Shiga inhibitor 33, HCMV antiviral -25, Pf growth 48h inconclusive and Cycloheximide cs 7.
For Cc1cccc(OCC2=NS(=O)(=O)c3ccccc3N2)c1 the results were Pf growth 96h 4%, HCV inhibitor -17%, Shiga inhibitor 106*, HCMV antiviral 69, Pf growth 48h 44% and Cycloheximide cs 38*.
Screening CC(C)CN1C2CCCC1CC(NC(=S)NCc1ccco1)C2 (centres undefined) returned Pf growth 96h -29%, HCV inhibitor 1%, Shiga inhibitor -5, HCMV antiviral -35, Pf growth 48h -25% and Cycloheximide cs -2.
COC(=O)COc1ccc(S(=O)(=O)Nc2ccc3c(c2)OCCO3)cc1Cl was read as HCV inhibitor 10%, Shiga inhibitor -13, HCMV antiviral -1, Pf growth 48h 7% and Cycloheximide cs -3.
For CCCCOc1cccc(C(=O)N(Cc2ccc(Cl)cc2)C2CCS(=O)(=O)C2)c1 (centres undefined) the results were HCMV antiviral 11.
`COCCn1c(SCC(=O)c2c(-c3ccccc3)n(C)c3ccccc23)nnc1-c1ccncc1` gave Pf growth 96h inconclusive, HCV inhibitor inconclusive, Shiga inhibitor -14, HCMV antiviral -36, Pf growth 48h inconclusive and Cycloheximide cs -9.
N#C/C(=C(\O)c1ccco1)c1ccccn1 was read as Pf growth 96h inconclusive, HCV inhibitor 5%, Shiga inhibitor 70*, HCMV antiviral 31, Pf growth 48h 39% and Cycloheximide cs 31*.
For COc1cccc(OC)c1C(=O)Nc1ccc2c(c1)CCCN2S(=O)(=O)c1ccc(C)cc1 the results were Pf growth 96h inconclusive, HCV inhibitor inconclusive, Shiga inhibitor -6, HCMV antiviral -64*!, Pf growth 48h inconclusive and Cycloheximide cs -2.
Screening O=C(Nc1ccccc1Cl)C1Cc2ccccc2O/C1=N\O (centres undefined) returned Pf growth 96h inconclusive, HCV inhibitor -2%, Shiga inhibitor 87*, HCMV antiviral 128, Pf growth 48h 65% and Cycloheximide cs 44*.
NC(=O)CC(NC(=O)Cc1cccc2ccccc12)c1ccc(NCc2ccc(F)cc2)c([N+](=O)[O-])c1 (centres undefined) was read as Pf growth 96h 4%, HCV inhibitor -12%, Shiga inhibitor -10, HCMV antiviral -5, Pf growth 48h -8% and Cycloheximide cs -3.
`COc1ccc(C)cc1Nc1nc(N)c2cc(OC)c(OC)cc2n1` gave Pf growth 96h 2%, HCV inhibitor inconclusive, Shiga inhibitor 4, HCMV antiviral -34, Pf growth 48h 1µM* and Cycloheximide cs 5.
`CC1CCN(CCCNc2cc(NCCO)c([N+](=O)[O-])c3nonc23)CC1` gave Pf growth 96h -10%, HCV inhibitor 2%, Shiga inhibitor 4, HCMV antiviral -2, Pf growth 48h 3%[0.00184 µM] and Cycloheximide cs -5.
Screening COc1ccc(-n2c(Cc3cccn3C)nnc2SCC(=O)N2CCCc3ccccc32)cc1 returned Pf growth 96h 13%, Shiga inhibitor -11, HCMV antiviral 13, Pf growth 48h inconclusive and Cycloheximide cs -4.
Screening O=S(=O)(c1cccs1)N1CN(C2CCCCC2)c2nc3ccccc3nc21 returned Pf growth 96h 5.2µM*, HCV inhibitor inconclusive, Shiga inhibitor 0, HCMV antiviral 0, Pf growth 48h 12µM* and Cycloheximide cs -3.
For CCOc1cccc2sc(N(CCN(C)C)C(=O)/C=C/c3cccs3)nc12 the results were Pf growth 96h inconclusive, HCV inhibitor 32µM*, Shiga inhibitor -4, Pf growth 48h inconclusive and Cycloheximide cs -4.
COc1cccc(Oc2cncnc2-c2ccc(OC)cc2O)c1 was read as Pf growth 96h 80%, HCV inhibitor -21%, Shiga inhibitor -9, HCMV antiviral 22, Pf growth 48h 5.2µM* and Cycloheximide cs 2.

Screens (PubChem BioAssay)
